Experimental findings from the supplement of paper PMC8007513 are described below.

This assay deals with Trichoderma virens ATCC 9645. Description: growth yield (OD600) with compound + IPBC relative to untreated control; higher = less growth inhibition. To be noted: compound concentration: 100 uM, IPBC concentration: 200 ng/ml. In a few lines: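 Plates were read for OD600 at 40 h and 72 h after Trichoderma virens ATCC 9645 spores (15,000 spores ml^−1 in potato dextrose broth) were grown at 30 °C with library compounds at 100 μM final, with or without a biocide at 200 ng ml^−1. Growth is stated relative to the control with neither agent, as the mean of duplicate screens.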

Counter-ions that a name gives are not always drawn. ± gives the standard error. Screen size: about 1,300 compounds; about 130 (10%) showed an effect of 50% or more. Shown is part of a subset that was picked to be rich in strong results.

For the molecule `C[C@]12Cc3c[nH]nc3C[C@@H]1CC[C@@H]1[C@@H]2CC[C@@]2(C)[C@H]1CC[C@]2(C)O` [Stanozolol] + CCCCNC(=O)OCC#CI [3-iodo-2-propynyl butylcarbamate (IPBC)], the growth yield was 91.02 ± 0.16% (40 h) and 95.9% (72 h).
On to `CCN1CC(CCN2CCOCC2)C(c2ccccc2)(c2ccccc2)C1=O` (stereo unspecified) [Doxapram hydrochloride] + CCCCNC(=O)OCC#CI [3-iodo-2-propynyl butylcarbamate (IPBC)], for which the growth yield runs as follows: (40 h) 88.6 ± 1.3%; (72 h) 91.14 ± 0.32%.
Regarding `CN(C)CCCSC(=N)N` [Dimaprit dihydrochloride] + CCCCNC(=O)OCC#CI [3-iodo-2-propynyl butylcarbamate (IPBC)], the growth yield came to 93.9 ± 6.5% (40 h) and 95.8 ± 4.3% (72 h).
For `Cc1ccc(-c2ncc(Cl)cc2-c2ccc(S(C)(=O)=O)cc2)cn1` [Etoricoxib] + CCCCNC(=O)OCC#CI [3-iodo-2-propynyl butylcarbamate (IPBC)], the growth yield came to 88.79 ± 0.48% (40 h) and 91.14 ± 0.73% (72 h).
The like results for `CN[C@H]1CC[C@@H](c2ccc(Cl)c(Cl)c2)c2ccccc21` [Sertraline] + CCCCNC(=O)OCC#CI [3-iodo-2-propynyl butylcarbamate (IPBC)] were, in that order, 30.8 ± 4.1% and 82.5 ± 2%.
The like results for `CN[C@@H]1C[C@@H](c2ccc(Cl)c(Cl)c2)c2ccccc21` [Indatraline hydrochloride] + CCCCNC(=O)OCC#CI [3-iodo-2-propynyl butylcarbamate (IPBC)] were, in that order, 29.4 ± 4.9% and 79.5 ± 1.7%.
The like results for `Cc1c(N(C)CS(=O)(=O)O)c(=O)n(-c2ccccc2)n1C` [Dipyrone] + CCCCNC(=O)OCC#CI [3-iodo-2-propynyl butylcarbamate (IPBC)] were, in that order, 92.4 ± 6.7% and 87.9 ± 5.2%.
On to `COc1ccnc(C[S+]([O-])c2nc3cc(OC(F)F)ccc3[nH]2)c1OC` (stereo unspecified) [Pantoprazole sodium] + CCCCNC(=O)OCC#CI [3-iodo-2-propynyl butylcarbamate (IPBC)], for which the growth yield was 73.5 ± 2.4% (40 h) and 98.9 ± 0.94% (72 h).
The like results for `C#C[C@]1(O)CC[C@H]2[C@@H]3CCc4cc(OC)ccc4[C@H]3CC[C@@]21C` [Ethynylestradiol 3-methyl ether] + CCCCNC(=O)OCC#CI [3-iodo-2-propynyl butylcarbamate (IPBC)] were, in that order, 87 ± 16% and 88.9 ± 12%.
The like results for `CO[C@@]1(NC(=O)C(C(=O)O)c2ccc(O)cc2)C(=O)N2C(C(=O)O)=C(CSc3nnnn3C)CO[C@@H]21` (stereo partly specified) [Moxalactam disodium salt] + CCCCNC(=O)OCC#CI [3-iodo-2-propynyl butylcarbamate (IPBC)] were, in that order, 97.1 ± 14% and 96 ± 7.7%.
The like results for `CCn1cc(C(=O)O)c(=O)c2cc(F)c(N3CCNCC3)nc21` [Enoxacin] + CCCCNC(=O)OCC#CI [3-iodo-2-propynyl butylcarbamate (IPBC)] were, in that order, 83.9 ± 1.6% and 87 ± 1.5%.
Take `CCCCC(CC)CN1CN(CC(CC)CCCC)CC(C)(N)C1` (stereo unspecified) [Hexetidine] + CCCCNC(=O)OCC#CI [3-iodo-2-propynyl butylcarbamate (IPBC)]: the growth yield (40 h) came to 28.6 ± 8.6% and the growth yield (72 h) was determined as 91.1 ± 1.8%.
The like results for `CCOC1O[C@H]([C@@H](COCc2ccccc2)OCc2ccccc2)[C@H](OCc2ccccc2)[C@H]1O` (stereo partly specified) [Tribenoside] + CCCCNC(=O)OCC#CI [3-iodo-2-propynyl butylcarbamate (IPBC)] were, in that order, 75.4 ± 2.1% and 88.1 ± 1.1%.
The like results for `COc1cc([C@@H]2c3cc4c(cc3[C@H](O)[C@H]3COC(=O)[C@H]23)OCO4)cc(OC)c1OC` [Podophyllotoxin] + CCCCNC(=O)OCC#CI [3-iodo-2-propynyl butylcarbamate (IPBC)] were, in that order, 104 ± 6.3% and 102 ± 4.5%.
The like results for `CC(=C(CCO)SSCC1CCCO1)N(C=O)Cc1cnc(C)nc1N` (stereo in doubt) [Fursultiamine Hydrochloride] + CCCCNC(=O)OCC#CI [3-iodo-2-propynyl butylcarbamate (IPBC)] were, in that order, 104 ± 4.3% and 102 ± 3.2%.
As to `Oc1c(I)cc(Cl)c2cccnc12` [Clioquinol] + CCCCNC(=O)OCC#CI [3-iodo-2-propynyl butylcarbamate (IPBC)], the growth yield is, setting by setting: (40 h) 11.4%; (72 h) 5.66 ± 0.21%.
The like results for `Oc1c(Cl)cc(Cl)c2cccnc12` [Chloroxine] + CCCCNC(=O)OCC#CI [3-iodo-2-propynyl butylcarbamate (IPBC)] were, in that order, 1.27 ± 0.95% and 1.89 ± 0.21%.
The like results for `CC(C(=O)O)c1ccc2c(c1)Cc1cccnc1O2` (stereo unspecified) [Pranoprofen] + CCCCNC(=O)OCC#CI [3-iodo-2-propynyl butylcarbamate (IPBC)] were, in that order, 92 ± 8.7% and 90.6 ± 3.8%.
The like results for `Nc1ncn(C2OC(CO)C(O)C2O)c(=O)n1` (stereo unspecified) [Azacytidine-5] + CCCCNC(=O)OCC#CI [3-iodo-2-propynyl butylcarbamate (IPBC)] were, in that order, 67.2 ± 3% and 91.9 ± 1.1%.
For the molecule `Cc1cn([C@H]2C=C[C@@H](CO)O2)c(=O)[nH]c1=O` [Stavudine] + CCCCNC(=O)OCC#CI [3-iodo-2-propynyl butylcarbamate (IPBC)], the growth yield (40 h) came out at 98.5 ± 15% and the growth yield (72 h) amounted to 97.6 ± 9.5%.
The like results for `CNS(=O)(=O)Cc1ccc2[nH]cc(CCN(C)C)c2c1` [Sumatriptan succinate] + CCCCNC(=O)OCC#CI [3-iodo-2-propynyl butylcarbamate (IPBC)] were, in that order, 92 ± 11% and 91.3 ± 7.7%.
On to `CCCCS(=O)(=O)N[C@@H](Cc1ccc(OCCCCC2CCNCC2)cc1)C(=O)O` [Tirofiban hydrochloride] + CCCCNC(=O)OCC#CI [3-iodo-2-propynyl butylcarbamate (IPBC)], for which the growth yield was 85.5 ± 1.9% (40 h) and 91.3 ± 0.94% (72 h).
Turning to `CC(=O)OC1CN2CCC1CC2` (stereo unspecified) [Aceclidine Hydrochloride] + CCCCNC(=O)OCC#CI [3-iodo-2-propynyl butylcarbamate (IPBC)], the growth yield reads like this: (40 h) 80.85 ± 0.79%; (72 h) 86.84 ± 0.21%.
The like results for `CC(C)(CO)C(O)C(=O)NCCCO` (stereo unspecified) [Panthenol (D)] + CCCCNC(=O)OCC#CI [3-iodo-2-propynyl butylcarbamate (IPBC)] were, in that order, 87.2 ± 0.48% and 90.09 ± 0.52%.
The like results for `OCc1cc(C(O)CNCCCCCCOCCCCc2ccccc2)ccc1O` (stereo unspecified) [Salmeterol] + CCCCNC(=O)OCC#CI [3-iodo-2-propynyl butylcarbamate (IPBC)] were, in that order, 34.9 ± 1.6% and 75.1 ± 3.4%.
The like results for `CC(C)(C)NCC(O)c1ccc(O)c(CO)c1` (stereo unspecified) [Salbutamol] + CCCCNC(=O)OCC#CI [3-iodo-2-propynyl butylcarbamate (IPBC)] were, in that order, 85.93 ± 0.16% and 93 ± 0.94%.
As to `CC(C)(C)NC[C@H](O)c1ccc(O)c(CO)c1` [Levalbuterol hydrochloride] + CCCCNC(=O)OCC#CI [3-iodo-2-propynyl butylcarbamate (IPBC)], the growth yield runs as follows: (40 h) 86.2 ± 2.4%; (72 h) 90.3 ± 2.6%.
For `C1N2CN3CN1CN(C2)C3` [Methenamine] + CCCCNC(=O)OCC#CI [3-iodo-2-propynyl butylcarbamate (IPBC)], the growth yield (40 h) was determined as 89 ± 1.3% and the growth yield (72 h) came out at 93.13 ± 0.84%.
The like results for `Nc1ccc(/N=N/c2ccccc2)c(N)n1` [Phenazopyridine hydrochloride] + CCCCNC(=O)OCC#CI [3-iodo-2-propynyl butylcarbamate (IPBC)] were, in that order, 7.15 ± 0.48% and 13.5 ± 1.8%.
Regarding `Nc1c2ccccc2nc2ccccc12` [Aminacrine] + CCCCNC(=O)OCC#CI [3-iodo-2-propynyl butylcarbamate (IPBC)], the growth yield is, setting by setting: (40 h) 85.5 ± 5.4%; (72 h) 96.3 ± 3.4%.
As for `Cc1cccc(C)c1NC1=NCCCS1` [Xylazine] + CCCCNC(=O)OCC#CI [3-iodo-2-propynyl butylcarbamate (IPBC)], the growth yield (40 h) amounted to 84.3 ± 4.3% and the growth yield (72 h) came to 88.8 ± 2.8%.
The like results for `CN(C)CCN(Cc1ccccc1)c1ccccn1` [Tripelennamine hydrochloride] + CCCCNC(=O)OCC#CI [3-iodo-2-propynyl butylcarbamate (IPBC)] were, in that order, 95 ± 3.5% and 95.2 ± 1.9%.
The like results for `CC(C)(C)NC(=O)[C@H]1CC[C@H]2[C@@H]3CC[C@H]4NC(=O)C=C[C@]4(C)[C@H]3CC[C@]12C` [Finasteride] + CCCCNC(=O)OCC#CI [3-iodo-2-propynyl butylcarbamate (IPBC)] were, in that order, 84.2 ± 7.9% and 87.5 ± 6.7%.
The like results for `Cc1c(O)c(=O)n(-c2ccccc2)n1C` [Antipyrine, 4-hydroxy] + CCCCNC(=O)OCC#CI [3-iodo-2-propynyl butylcarbamate (IPBC)] were, in that order, 91.5 ± 2.2% and 92.2 ± 1.4%.
Take `CO/N=C(\C(=O)N[C@@H]1C(=O)N2C(C(=O)O)=C(COC(N)=O)CS[C@H]12)c1ccco1` [Cefuroxime sodium salt] + CCCCNC(=O)OCC#CI [3-iodo-2-propynyl butylcarbamate (IPBC)]: the growth yield (40 h) stood at 92.13 ± 0.64% and the growth yield (72 h) was 92.2 ± 2%.
For `CC[C@H]1OC(=O)[C@H](C)[C@@H](O[C@H]2C[C@@](C)(OC)[C@@H](O)[C@H](C)O2)[C@H](C)[C@@H](O[C@@H]2O[C@H](C)C[C@H](N(C)C)[C@H]2O)[C@](C)(O)C[C@@H](C)CN(C)[C@H](C)[C@@H](O)[C@]1(C)O` [Azithromycin] + CCCCNC(=O)OCC#CI [3-iodo-2-propynyl butylcarbamate (IPBC)], the growth yield is, setting by setting: (40 h) 108.7 ± 0.95%; (72 h) 106 ± 0.32%.
In the case of `CC[C@H]1OC(=O)[C@H](C)[C@@H](O[C@H]2C[C@@](C)(OC)[C@@H](O)[C@H](C)O2)[C@H](C)[C@@H](O[C@@H]2O[C@H](C)C[C@H](N(C)C)[C@H]2O)[C@](C)(OC)C[C@@H](C)C(=O)[C@H](C)[C@@H](O)[C@]1(C)O` [Clarithromycin] + CCCCNC(=O)OCC#CI [3-iodo-2-propynyl butylcarbamate (IPBC)], the growth yield reads like this: (40 h) 91.65 ± 0.79%; (72 h) 92.1%.
The like results for `CC[C@H]1OC(=O)[C@H](C)[C@@H](O[C@H]2C[C@@](C)(OC)[C@@H](O)[C@H](C)O2)[C@H](C)[C@@H](O[C@@H]2O[C@H](C)C[C@H](N(C)C)[C@H]2O)[C@](C)(O)C[C@@H](C)C(=O)[C@H](C)[C@@H](O)[C@]1(C)O` [Erythromycin] + CCCCNC(=O)OCC#CI [3-iodo-2-propynyl butylcarbamate (IPBC)] were, in that order, 45.3 ± 0.79% and 50.8 ± 0.84%.
